This is a sample that favours compounds with a hit; in the whole collection about 7.2% have one here.
Efflux pump mplx – blocks antifungal efflux pumps in multiplex yeast assay; 0.44% of 330,000 active; S. cerevisiae Candida pump triplex, Nile Red efflux; AID 485275; inhibition, % at 10 µM;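 active = plate passing quality check with inhibition over a set limit, or well fluorescence over plate mean plus 4 SD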;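 also: Nile Red retained in pooled yeast measured as flow cytometry median fluorescence; higher means more Nile Red kept so more efflux inhibition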
SUMO Mot1 rescue – inhibitors of SUMOylation pathway: yeast Mot1-301 growth rescue. S. cerevisiae Mot1-301 growth rescue, ATP luminescence, 38.5C; percent above DMSO median, 100 means doubled. growth rescue, % at 18.8 µM. 1% of 320,000 active;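 active = every valid replicate shows activation above 250% relative to neutral control wells; inactive = the rest, any valid replicate at or below 250%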
ALR H2O2 inh – human ALR oxidase inhibition via reduced H2O2; inhibition, % (concentration not given with the values); purified ALR, DTT oxidation, H2O2 HRP-luminol luminescence; 3.8% of 290,000 active; P55789;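 active = mean replicate inhibition above about 79%, with every replicate also reaching it, limit read from the data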
Target sequence (P55789 whole entry, looked up): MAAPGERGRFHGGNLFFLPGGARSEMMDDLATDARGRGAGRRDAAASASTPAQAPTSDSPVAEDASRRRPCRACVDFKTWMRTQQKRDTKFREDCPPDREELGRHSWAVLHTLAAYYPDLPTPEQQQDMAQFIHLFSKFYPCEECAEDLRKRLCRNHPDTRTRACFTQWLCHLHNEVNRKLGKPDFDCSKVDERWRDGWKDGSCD
VLA-4 inh – inhibition in a human VLA-4 binding assay. AID 2557. VLA-4 expressing cells, ligand binding flow cytometry. 0.2% of 330,000 active. inhibition, % (about 7 µM as worked out from the volumes in the protocol); in the data active = inhibition above about 50%
AHR activator – human AHR activation | P35869 | AHR-responsive luciferase reporter cells, luminescence | activation, % at 5 µM | 2.5% of 320,000 active | AID 2796; in the data active = activation above about 47%
A1 inh – inhibitors of the anti-apoptotic protein A1, read as caspase activation; MEF A1-2A-BIM cells, Caspase-Glo 3/7 luminescence, 3 h; percent of clofoctol response, vehicle zero; caspase activation, % (no concentration beside the values); 0.066% of 330,000 active;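 active = over half of replicate activation scores above 10%, or exactly half above 10 with the replicate mean above 10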
Numbers stand for hits; ! = not active in a repeat.

What do the screens show for `Cc1c(/C(O)=C2/C(=O)C(=O)N(CCN3CCOCC3)C2c2cccnc2)cnn1-c1ccccc1` (stereo not drawn)?
Efflux pump mplx: inactive; SUMO Mot1 rescue: 447; ALR H2O2 inh: inactive; VLA-4 inh: inactive; AHR activator: inactive; A1 inh: inactive

What do the screens show for `CCCOP(=O)(OCCC)C(Nc1ccc(C(C)C)cc1)c1ccc([N+](=O)[O-])cc1` (stereo not drawn)?
Efflux pump mplx: inactive; SUMO Mot1 rescue: inactive; ALR H2O2 inh: inactive; VLA-4 inh: inactive; AHR activator: 59.9; A1 inh: inactive

Results for Cc1csc(NC(=O)CSc2[nH]c(=O)ncc2C)n1 ?
Efflux pump mplx: inactive; SUMO Mot1 rescue: inactive; ALR H2O2 inh: 99.1; VLA-4 inh: inactive; AHR activator: inactive; A1 inh: inactive

Results for COc1cccc(N2CCN(CC(=O)NC(C)c3ccccc3)CC2)c1 (stereo not drawn) ?
Efflux pump mplx: inactive; SUMO Mot1 rescue: inactive; ALR H2O2 inh: 81.2; VLA-4 inh: inactive; A1 inh: inactive

What do the screens show for `COc1ccc(C(C(=O)Nc2ccc(C(C)C)cc2)N(C)C(=O)c2ccc(=O)[nH]c2)cc1` (stereo not drawn)?
Efflux pump mplx: inactive; SUMO Mot1 rescue: inactive; ALR H2O2 inh: inactive; VLA-4 inh: inactive; AHR activator: inactive; A1 inh: inactive

Results for Cc1nc2ccccn2c(=O)c1CCN1CCC(C(=O)c2ccc(F)cc2)CC1 ?
Efflux pump mplx: inactive; SUMO Mot1 rescue: 427!; ALR H2O2 inh: inactive; VLA-4 inh: inactive; AHR activator: inactive; A1 inh: inactive

How did CCS(=O)(=O)N1Cc2ccccc2CC1C(=O)Nc1cccc(S(=O)(=O)N(C)C)c1 (stereo not drawn) do in these assays?
Efflux pump mplx: inactive; SUMO Mot1 rescue: inactive; ALR H2O2 inh: inactive; VLA-4 inh: inactive; AHR activator: inactive; A1 inh: inactive

How did NNC(=S)NCc1ccccc1 do in these assays?
Efflux pump mplx: inactive; SUMO Mot1 rescue: inactive; VLA-4 inh: inactive; AHR activator: inactive; A1 inh: inactive

Results for COc1ccc(N2CCN(CC(=O)Nc3ccc(C)cc3)CC2)cc1 ?
Efflux pump mplx: inactive; SUMO Mot1 rescue: inactive; ALR H2O2 inh: 89.6; VLA-4 inh: inactive; AHR activator: inactive; A1 inh: inactive

Results for COc1ccc(NC2CCCN(C(=O)CCN3Cc4ccccc4C3=O)C2)cc1 (stereo not drawn) ?
Efflux pump mplx: inactive; SUMO Mot1 rescue: inactive; ALR H2O2 inh: 99; VLA-4 inh: inactive; AHR activator: inactive; A1 inh: inactive

What do the screens show for `O=C(C1CCC(CNc2c(N3CCCCC3)c(=O)c2=O)CC1)N1CCN(c2ccccn2)CC1` (stereo not drawn)?
Efflux pump mplx: inactive; SUMO Mot1 rescue: inactive; VLA-4 inh: inactive; AHR activator: inactive; A1 inh: inactive

Results for Cc1c(C(=O)NCc2cccnc2)sc2nc(-c3ccccc3)cn12 ?
Efflux pump mplx: inactive; SUMO Mot1 rescue: inactive; ALR H2O2 inh: 90; VLA-4 inh: inactive; AHR activator: inactive; A1 inh: inactive

What do the screens show for `CCOC(=O)c1nnc(-c2ccccc2)nc1Sc1ccccc1Cl`?
Efflux pump mplx: inactive; SUMO Mot1 rescue: inactive; ALR H2O2 inh: 97; VLA-4 inh: inactive; AHR activator: inactive; A1 inh: inactive

How did O=C(Nc1ccc(F)cc1)c1cc2ccccc2o1 do in these assays?
Efflux pump mplx: inactive; SUMO Mot1 rescue: inactive; ALR H2O2 inh: inactive; VLA-4 inh: inactive; AHR activator: 72; A1 inh: inactive

Results for CCC1(c2ccccc2)NC(=S)N(c2ccc(C)cc2)N1 (stereo not drawn) ?
Efflux pump mplx: inactive; ALR H2O2 inh: 94; VLA-4 inh: inactive; AHR activator: inactive; A1 inh: inactive

How did Nc1nc(-c2ccccc2)c(N=Nc2cccc3ccccc23)s1 do in these assays?
Efflux pump mplx: inactive; SUMO Mot1 rescue: inactive; ALR H2O2 inh: inactive; VLA-4 inh: inactive; AHR activator: 70.1; A1 inh: inactive

What do the screens show for `COC(=O)c1c(NC(=O)C2CC=CCC2C(=O)O)sc(C(N)=O)c1C` (stereo not drawn)?
Efflux pump mplx: inactive; SUMO Mot1 rescue: inactive; ALR H2O2 inh: 99.2; VLA-4 inh: inactive; AHR activator: inactive; A1 inh: inactive

How did N#Cc1ccccc1OCC(=O)OCCCOC(=O)COc1ccccc1C#N do in these assays?
Efflux pump mplx: inactive; SUMO Mot1 rescue: 300; ALR H2O2 inh: inactive; VLA-4 inh: inactive; AHR activator: inactive; A1 inh: inactive

Results for CC(=O)c1c(C)nc2ccccn12 ?
Efflux pump mplx: inactive; SUMO Mot1 rescue: inactive; ALR H2O2 inh: inactive; VLA-4 inh: inactive; AHR activator: inactive; A1 inh: inactive

How did NC(=O)/C(=C/c1ccco1)NC(=O)/C=C/c1ccccc1 do in these assays?
Efflux pump mplx: inactive; SUMO Mot1 rescue: inactive; ALR H2O2 inh: inactive; VLA-4 inh: inactive; AHR activator: inactive; A1 inh: inactive

Results for Cc1nc(S(=O)(=O)Nc2ccccc2C(=O)NCC2CC2)cn1C ?
Efflux pump mplx: inactive; SUMO Mot1 rescue: inactive; ALR H2O2 inh: inactive; VLA-4 inh: inactive; AHR activator: inactive; A1 inh: inactive

Results for COc1ccccc1C(=O)Nc1nc(-c2cccs2)c(NC(C)=O)s1 ?
Efflux pump mplx: inactive; ALR H2O2 inh: inactive; VLA-4 inh: inactive; AHR activator: 72; A1 inh: inactive

Results for O=C(/C=C/c1ccccc1)N/C(=C/c1ccccc1)C(=O)N1CCCCC1 ?
Efflux pump mplx: inactive; SUMO Mot1 rescue: inactive; ALR H2O2 inh: inactive; VLA-4 inh: inactive; AHR activator: inactive; A1 inh: inactive

How did CC(C)CC(=O)N=C1SC2CS(=O)(=O)CC2N1Cc1ccccc1Cl (stereo not drawn) do in these assays?
Efflux pump mplx: inactive; SUMO Mot1 rescue: inactive; ALR H2O2 inh: inactive; VLA-4 inh: inactive; AHR activator: inactive; A1 inh: inactive

What do the screens show for `CC(C)(C)C(=O)CN1C(=O)NC2(CCc3ccccc32)C1=O` (stereo not drawn)?
Efflux pump mplx: inactive; SUMO Mot1 rescue: inactive; ALR H2O2 inh: inactive; VLA-4 inh: inactive; AHR activator: inactive; A1 inh: inactive

Results for S=c1[nH]nc(Cc2ccccc2)n1-c1ccccc1 ?
Efflux pump mplx: inactive; SUMO Mot1 rescue: inactive; ALR H2O2 inh: 87; VLA-4 inh: inactive; AHR activator: inactive; A1 inh: inactive

How did Cc1nc2nc(-c3ccccc3)nn2c(C)c1Cl do in these assays?
Efflux pump mplx: inactive; SUMO Mot1 rescue: inactive; ALR H2O2 inh: inactive; VLA-4 inh: inactive; AHR activator: 55; A1 inh: inactive

Results for COc1ccc(Nc2cc(C(=O)NCCCN3CCN(C)CC3)c3ccccc3n2)c(OC)c1 ?
Efflux pump mplx: inactive; SUMO Mot1 rescue: inactive; ALR H2O2 inh: 80.6; VLA-4 inh: inactive; AHR activator: inactive; A1 inh: inactive

How did COc1ccc(S(=O)(=O)N2CCC(C(=O)NCCN3CCOCC3)CC2)cc1C do in these assays?
Efflux pump mplx: inactive; SUMO Mot1 rescue: inactive; ALR H2O2 inh: inactive; VLA-4 inh: inactive; AHR activator: inactive; A1 inh: inactive

How did Cn1nc(C(=O)Nc2ccc(Cl)cc2)cc1C(=O)Nc1ccc(Cl)cc1 do in these assays?
Efflux pump mplx: inactive; SUMO Mot1 rescue: inactive; ALR H2O2 inh: inactive; VLA-4 inh: inactive; AHR activator: 72; A1 inh: inactive

Results for C=CC[n+]1c(-c2ccc(Cl)cc2Cl)csc1Nc1ccc(NC(C)=O)cc1 ?
Efflux pump mplx: inactive; SUMO Mot1 rescue: inactive; ALR H2O2 inh: inactive; VLA-4 inh: inactive; AHR activator: inactive; A1 inh: inactive
